# The sample as a whole holds a higher share of hits than the screen did.
# ST2 inh = IL1RL1 inhibition; AlphaLISA ST2-Fc/biotin-IL-33 interaction, 1 h; Q01638; inhibition, % for hits at 17 µM; actives 2.3% (n = 78,000); in the data active = inhibition above about 30%
# Target sequence (Q01638 whole entry, looked up): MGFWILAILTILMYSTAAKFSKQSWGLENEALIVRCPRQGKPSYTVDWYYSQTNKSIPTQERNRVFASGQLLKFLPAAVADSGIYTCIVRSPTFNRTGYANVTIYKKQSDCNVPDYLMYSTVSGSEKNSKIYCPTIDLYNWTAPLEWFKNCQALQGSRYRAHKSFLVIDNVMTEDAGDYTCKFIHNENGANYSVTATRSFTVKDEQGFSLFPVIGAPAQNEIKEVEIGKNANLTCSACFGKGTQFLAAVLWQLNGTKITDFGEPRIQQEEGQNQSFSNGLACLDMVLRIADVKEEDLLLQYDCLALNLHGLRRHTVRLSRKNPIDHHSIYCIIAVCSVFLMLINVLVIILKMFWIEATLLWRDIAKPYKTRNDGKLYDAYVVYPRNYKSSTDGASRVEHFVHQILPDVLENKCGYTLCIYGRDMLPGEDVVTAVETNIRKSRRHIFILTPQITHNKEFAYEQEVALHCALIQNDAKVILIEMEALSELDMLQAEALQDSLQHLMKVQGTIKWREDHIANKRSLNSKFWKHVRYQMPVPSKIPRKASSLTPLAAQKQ
# The depositor's hits bear a star; i = inactive; ! = repeats disagree.
SMILES,ST2 inh
COc1ccc(-c2noc([C@@H]3C[C@H](NC(=O)Nc4ccc(C)cc4)CN3C)n2)cc1,i
COc1ccc(C(=O)Nc2ccc(N3CCCC3)cc2)cc1,59%*
O=C1c2cccc3cccc(c23)C(=O)N1CCNCCO,i
CC1=NN(c2ccc(Br)cc2)C(=O)/C1=C\c1ccc(N(C)C)c([N+](=O)[O-])c1,i
COc1cc2c(C(=O)NCC3CCCO3)cn(CC(C)C)c(=O)c2cc1OC (stereo not drawn),i
Cc1ccc(/C=C/c2nc3ccccc3[nH]2)cc1,i
COc1ccc(Br)cc1/C=C1\C(=O)Nc2ccc(Br)cc21,36%*
CC(C)c1ccc(NC(=O)c2cccc([N+](=O)[O-])c2)cc1,i
CC(=O)NC(c1ccc(Cl)cc1Cl)c1ccc2cccnc2c1O (stereo not drawn),i
CCC(=O)N1CCc2cc(Br)cc(S(=O)(=O)N3CCCCC3C)c21 (stereo not drawn),i
CC1(C)CCN2CCC(C)(C)c3c(O)ccc1c32,73%*
CC(=O)NC(=O)c1cc2cc(Cl)cc(Cl)c2oc1=Nc1cccc(F)c1,i
O=C(c1cc2ncc(Br)cn2n1)N1CCOCC1,38%*
Cc1ccc(Nc2cc(C)nc(Nc3ccc(NC(=O)c4ccc(Br)cc4)cc3)n2)cc1,i
Cc1cccc(C2=N/C(=C\c3c(F)cccc3Cl)C(=O)O2)c1,i
Cc1cc(NCCN2CCOCC2)n2c(nc3ccccc32)c1C#N,i
O=C1NN=C(c2ccccc2)CC1c1c[nH]c2ccccc12 (stereo not drawn),i
CCOc1ccc(/C=C2\N=C(c3cccc(F)c3)OC2=O)cc1OC,i
N#Cc1c2n(c3c(=O)n(Cc4ccccc4)cnc13)CCCC2,i
CCOc1ccc2sc(NC(=O)[C@H]3[C@@H](C(=O)O)[C@H]4C=C[C@@H]3C4)nc2c1,i
COc1ccc(CNC(=O)C[C@@H]2O[C@H](CNC(=O)c3ccc(C)cc3)[C@@H](O)[C@H]2O)cc1,i
COc1cccc2c1NC(c1ccc(Br)cc1)C1CC=CC21 (stereo not drawn),33%*
Cc1nn(-c2ccccc2)c2c1C(c1ccncc1)C(C#N)=C(N)O2 (stereo not drawn),38%*
CN(C)CCNC(=O)Cc1cn(C)c2ccccc12,i
Cc1ccc([N+](=O)[O-])cc1NC(=O)CC1Sc2ccc(C(F)(F)F)cc2NC1=O (stereo not drawn),i
SMILES,ST2 inh
CSc1nc2c(sc3ccccc32)c(=O)n1CCCC(=O)NCC1CCCO1 (stereo not drawn),i
COc1ccc2cc3cc(C(=O)Nc4ccc(F)cc4)sc3nc2c1,35%*
O=C(c1ccc[nH]c1=O)N(Cc1ccsc1)CC1CCCO1 (stereo not drawn),i
O=C(Nc1ccccc1C1CC1)c1ccccc1Cl,i
COc1ccc(CCNC(=O)C2CCN(C(=O)Cc3ccccc3)CC2)cc1OC,i
Cn1c(=O)c(-c2nc3ccccc3c(=O)[nH]2)c(O)c2ccccc21,i
O=C(COc1ccc2ccccc2c1)Nc1nc2ccccc2s1,i
Oc1ccccc1C1OC2CCCCC2C2=CCCCC21 (stereo not drawn),i
CCCCOc1ccc(OC(=O)Cn2cnc3sc4c(c3c2=O)CCCC4)cc1,i
COc1ccc(-c2csc3ncnc(N4CCN(c5ccccc5OC)CC4)c23)cc1,i
O=C(Nc1ccc(Br)cc1)c1cccc(S(=O)(=O)Nc2ccccn2)c1,42%*
N#C/C(=C\c1cc2c(cc1Br)OCO2)c1nc2ccccc2[nH]1,i
O=C1C(=Nc2cccc(F)c2)c2ccccc2N1CN1CCN(c2ccccc2)CC1,i
Cc1ccc(OCC(=O)Nc2ccncc2)cc1C,i
CC(=O)c1ccc(N=Cc2ccc(C=Nc3ccc(C(C)=O)cc3)cc2)cc1,i
COc1ccc(-c2noc([C@@H]3Cc4nc[nH]c4CN3C(=O)Nc3ccc(Cl)cc3)n2)cc1,i
CN(C)c1ccc(/C=C2\N=C(c3cccc([N+](=O)[O-])c3)OC2=O)cc1,i
O=C(Nc1ccc(-c2nc3ncccc3o2)cc1)c1cccnc1,i
COc1ccc(C2C(C(=O)OC3CCCCC3)=C(C)Nc3nnnn32)cc1OC (stereo not drawn),i
COc1ccccc1NC(=O)CSc1nc(O)cc(=O)n1-c1ccccc1C,i
Cc1cccnc1CN1CCN(Cc2c(C)nn(CCO)c2C)CC1,i
Cc1cccc(NC(=O)c2cc3c([nH]c4ccccc43)c(C)n2)c1C,i
COc1ccc(C(=O)Nc2ccc(N3CCCC3)cc2)cc1OC,35%*
Cc1ccc(S(=O)(=O)N2CCC(CO)(Cc3cccc(C(F)(F)F)c3)CC2)s1,i
CCOc1ccc(C(=O)Nc2ccc(NC(=O)c3cccs3)cc2)cc1[N+](=O)[O-],i
SMILES,ST2 inh
CN(C)c1oc(COc2ccc(Cl)cc2Cl)nc1S(=O)(=O)c1ccccc1,36%*
COc1ccc(Cl)cc1NC1OC(=O)c2ccccc21 (stereo not drawn),i
O=C(COc1ccccc1)N1CCN(c2ccc([N+](=O)[O-])c(NCCc3ccccc3)c2)CC1,33%*
O=C(NCCO)c1ccc(CSc2nc3ccccc3[nH]2)cc1,i
CN1CC[C@H]2CC[C@@H](C1)N2c1ccnc(C(=O)NCc2cccnc2)c1,i
Cc1ccc2c(c1Br)C(=O)C(=O)N2,i
Clc1ccccc1CSc1nc2ccccc2o1,i
O=C1NC(=Nc2ccccc2)c2c1cccc2[N+](=O)[O-],i
COc1cc([N+](=O)[O-])ccc1N1C(=O)c2c(C)nc3ccccc3c2C1=O,i
O=C(O)CCCC(=O)N1N=C(c2ccc(Br)cc2)CC1c1ccc(Cl)cc1 (stereo not drawn),i
CC(C)(CC(=O)O)CC(=O)N1Cc2[nH]cnc2C[C@H]1c1nc(-c2ccc3c(c2)OCO3)no1,i
COc1ccc(OC)c(NC(=O)c2c(OC)cccc2OC)c1,35%*
COc1ccc(Cn2c(CNS(=O)(=O)c3cccc(Cl)c3)nc3cccnc32)cc1,i
Cc1nn(CCCC(=O)Nc2ccc(OC(F)(F)F)cc2)c(C)c1[N+](=O)[O-],i
O=C(Nc1ccc(F)cc1)N1CCN(c2ccccn2)CC1,i
CCOc1cc(CN2CCN(c3ccc(F)cc3)CC2)ccc1OC,i
CC(C)N1CCC(N2CCN(Cc3cn[nH]c3C3CCCCC3)CC2CCO)CC1 (stereo not drawn),i
COc1ccc(C(O)=C2C(=O)C(=O)N(CCCN(C)C)C2c2ccc(F)cc2)cc1 (stereo not drawn),i
COc1ccc(S(=O)(=O)Nc2ccc(OC)cc2[N+](=O)[O-])cc1,i
COc1ccc(NC(=O)CC2CCCCC2)c(OC)c1,i
O=C(NCc1ccco1)c1ccc2c(c1)N(Cc1ccc(Cl)cc1)C(=O)c1ccccc1S2,i
COc1ccc(-c2cc(C(=O)Nc3sc4c(c3C#N)CCC4)no2)cc1,i
COc1ccc(C(=O)c2nc3ccccc3n2C)cc1,i
COc1cccc(NC(=O)C(=O)NCc2ccc(C)cc2)c1,i
O=C(O)c1ccccc1C(=O)c1ccc2c(c1)Cc1ccccc1-2,i

# Screens: PubChem BioAssay, Paczesny and Yang Labs, IUPUI and University of Michigan
